# Assay outcomes from PubChem BioAssay.
# SW480 rerep – A quantitative high throughput screen for small molecules that induce DNA re-replication in SW480 colon adenocarcinoma cells. SW480 DNA re-replication, Hoechst DNA content imaging, 48 h. Potency, µM (doses to about 46.1 µM), for inactives: top-dose re-replication activation, actives largely listed as activators. 340,000 tested, 1.8% active; further: % of control where 0% means no effect; nearly all actives have a fitted effect of over 55% in size
#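 First, 250 cells per well were seeded. Next, compound or vehicle (23 nL) was pinned in, plates sat 48 hr at 37 C. Finally Hoechst was added for 40 min before fluorescence scanning.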
# Integrin act MD – qHTS for Activators of Integrin-Mediated Alleviation for Muscular Dystrophy | alpha7betagal myoblasts, beta-gal FDG fluorescence, 48 h | Potency, µM (doses to about 38.3 µM), inactives show top-dose activation, most hits filed as activators | 350,000 tested, 0.064% active;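 further: 100% = response of the positive control SU9516; nearly all actives have a fitted effect of over 60% in size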
#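 Alpha7betagal+/- myoblasts (passage 13) were plated 16-24 hr, then exposed to compounds (1:260 dilution of DMSO stock) for 48 hours at 37C. After MPER lysis, β-galactosidase reporter activity was read as FDG fluorescence (ex 480/em 540) after 30 minutes.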
# MCF10A rereplic – A quantitative high throughput screen for small molecules that induce DNA re-replication in MCF 10a normal breast cells; Potency, µM (doses to about 46.1 µM), without a hit: at the highest dose activity, positive = re-replication, most hits filed as activators; 350,000 tested, 2.9% active; MCF 10A DNA re-replication, Hoechst nuclear intensity, 48 h; further: % of control where 0% means no effect; nearly all actives have a fitted effect of over 50% in size
# A-T KAP1 phos – qHTS Assay for Identifying a Potential Treatment of Ataxia-Telangiectasia | F2112 A-T fibroblasts, KAP-1 phosphorylation AlphaLISA; neocarzinostatin DNA damage 30 min before lysis | Potency, µM (top dose mostly 57.5 µM), inactives show top-dose activation, most hits filed as activators | 320,000 tested, 0.19% active; further: % of control where 0% means no effect; nearly all actives have a fitted effect of over 45% in size
#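 hTERT-immortalized A-T patient fibroblasts (F2112), 500 cells/well in OPTI-MEM, 1% FBS, got compounds for 60 min, then NCS for 30 min at 37C. Lysates were then assayed for phospho-KAP-1 by AlphaLISA (anti-pKAP1 donor, anti-KAP1 acceptor beads), 6 hr at 25C.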
# Mito fusion yeast – qHTS Assay for Small Molecule Inhibitors of Mitochondrial Division or Activators of Mitochondrial Fusion. S. cerevisiae fusion-defective mutant growth rescue, CellTiterGlo 48 h. Potency, µM (titrated, usually from 46.1 µM), for inactives: at the top dose growth rescue (activation), hits mostly activators. 320,000 tested, 0.23% active; further: % of control where 0% means no effect; nearly all actives have a fitted effect of over 45% in size
#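 Compounds are tested for their ability to restore growth of mitochondrial fusion-defective yeast strains at non-permissive 37C in YPEG medium over 48 hours. Viability is quantified by luciferase luminescence.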
# The depositor's hits bear a star; ? = inconclusive; . = no result shown; ! = repeats disagree; [ ] = another dose, or the depositor's remark. Rows were chosen to be rich in hits. Some 4.2% of all compounds tested hit in one or more screens of this group. The call rests on the fitted dose curve; in most records, active means well fitted activation curve with a large enough effect; inconclusive means small, poorly fitted or top-dose-only effect; inactive means no such curve, though single readings can be large or run the other way. Potency means the concentration at half of the fitted maximal effect.
SMILES,SW480 rerep,Integrin act MD,MCF10A rereplic,A-T KAP1 phos,Mito fusion yeast
COc1ccc(C2CC(c3ccccc3O)=NN2c2ccccc2)cc1 (stereo not given),18.4µM*,-4.2%,16.4µM*,.,.
O=C(NC1CCCc2c1cnn2-c1ccccc1F)c1ccccc1N1CCOCC1 (stereo not given),-6.3%,0.0%,-25.6%,-2.7%,-14.8%
CCc1ccc(N/C(N)=N/c2nc(CSc3ncccn3)cc(=O)[nH]2)cc1,?,-23.8%,24.1%,0.5%,-5.7%
Cc1[nH]c2ccc(C(=O)OC(C)C(=O)NCc3ccccc3)cc2c1C (stereo not given),?,-25.4%,14.6µM*,-0.5%,-2.2%
CCOc1ccc(C(=O)NC(C(=O)NCc2ccccc2OC)C(C)C)cc1 (stereo not given),-2.3%,-15.8%,-2.0%,-2.8%,-4.0%
C[C@H](NC(=O)c1nc[nH]c1C(=O)NC1CCN(C(=O)OC(C)(C)C)CC1)C(=O)OC(C)(C)C,0.164µM*,-33.0%,-0.6%,-4.8%,-3.9%
O=C(Cn1cnc2c(nnn2Cc2ccccc2F)c1=O)N1CCN(c2ccccc2)CC1,-7.9%,-1.7%,-2.5%,-2.4%,-1.7%
Cc1ccc(-c2cc(C(=O)Nc3ccc(S(=O)(=O)Nc4cc(C)on4)cc3)c3ccccc3n2)c(C)c1,-4.6%,12.9%,?,-3.6%,-0.4%
Cc1c(-c2nc(N)nc(Nc3ccccc3)n2)oc2ccccc12,?,-4.4%,?,7.3%,14.1µM*
S=c1sc2c(Cl)ncnc2n1-c1ccccc1,?,-70.0%,2.06µM*,-8.8%,-1.0%
CCn1c(SCC(=O)Nc2ccc(Cl)cc2)nc2nc3c(cc2c1=O)CCCC3,?,26.5%,14.1%,-10.3%,0.7%
O=C(O)CCCNC(=O)c1cccc(C(=O)NCCCC(=O)O)n1,-230.6%,7.9%,-9.5%,0.2%,-7.8%
CC1(C)Cc2c(sc(NC(=O)COc3cccc4ccccc34)c2C#N)C(C)(C)N1,?,-78.6%,16.4µM*,-4.1%,12.4%
O=C(NNC(=O)c1ccc([N+](=O)[O-])o1)c1ccccc1,?,-33.8%,?,16.4%,-5.7%
CCOc1ccc2nc(NS(=O)(=O)Cc3ccccc3)sc2c1,?,5.6%,0.231µM*,.,6.5%
Fc1ccc(/C=N/NC2=Nc3cccc4cccc2c34)cc1,2.7%,17.7%,16.4µM*,-10.1%,6.1%
CC(NC(=O)COc1ccccc1Cl)c1ccccc1 (stereo not given),?,?,4.9%,20.0%,13.1%
Cc1ccc(N(Cc2cc3ccccc3[nH]c2=O)S(=O)(=O)c2ccccc2)cc1,2.9%,18.0%,11.3%,-0.4%,-1.3%
CNc1oc(/C=C/c2cccc(OC)c2)nc1C#N,18.4µM*,-35.5%,20.6µM*,23.8%,-0.9%
COC(=O)/C(=C\c1cc(OC)c(OC)c(OC)c1)c1nc2ccccc2[nH]1,?,16.0%,20.6µM*,22.9%,-2.4%
O=C1C=CC(=O)N1CCCCCCCCCCN1C(=O)C=CC1=O,6.51µM*,-38.5%,?,.,.
CSc1ccc(/C=C/c2cc(=O)c3ccccc3[nH]2)cc1,13.2%,-14.5%,?,5.2%,6.6%
c1ccc2c(c1)Sc1cnccc1N2CC1CO1 (stereo not given),.,-15.9%,.,.,.
Cc1cccc(N2CCN(C(=S)Nc3ccc4nc(N5CCN(C)CC5)cc(C)c4c3)CC2C)c1 (stereo not given),18.4µM*,-55.0%,18.4µM*,-7.2%,11.4%
COC(=O)N/N=C(\C)c1ccc2ccccc2c1OC(F)F,4.4%,6.3%,0.6%,-5.8%,7.4%
SMILES,SW480 rerep,Integrin act MD,MCF10A rereplic,A-T KAP1 phos,Mito fusion yeast
CCOC(=O)C1=C(C)N(CCCC(=O)O)C(=O)NC1c1ccccc1OS(=O)(=O)c1ccc(C)cc1 (stereo not given),-14.1%,2.6%,-26.3%,-13.7%,-1.4%
COc1ccc(S(=O)(=O)N(C)CC(=O)NCc2cccnc2)cc1OC,-4.7%,25.8%,23.1µM*,-1.4%,-0.6%
C=CC(n1cncn1)C(O)(c1ccccc1)c1ccccc1 (stereo not given),-7.4%,?,2.8%,14.2%,10.2%
CC(=O)C1=NN(c2ccccc2)C(c2ccc3c(c2)OCO3)N1c1ccccc1 (stereo not given),5.8µM*,-16.9%,8.2µM*,20.7%,?
COc1ccc(C2SCC(=O)N2CCc2ccc(OC)c(OC)c2)cc1 (stereo not given),10.3µM*,-2.5%,0.517µM*,2.5%,21.4%
Nc1c(C(=O)NCc2ccccc2)sc2nc(N3CCOCC3)c3c(c12)CCCC3,6.9%,5.8%,8.2%,15.9%,-1.6%
c1ccc(CSc2nnc(-c3ccccc3)c(-c3ccccc3)n2)cc1,?,4.8%,8.2µM*,.,.
Cc1csc(NC(=O)c2cc3c(s2)-c2ccccc2OC3)n1,19.0%,0.0%,14.6µM*,23.9%,8.1%
C#CCOCCOCCOCCNc1nc(N2CCN(C(=O)CCCCCCCCCCNC(=O)[C@@H](CCSC)n3cc(CCO)nn3)CC2)nc(N2CCN(C(=O)CCCCCCCCCCNC(=O)[C@H](CO)n3cc(CCCCCN)nn3)CC2)n1,-0.7%,-6.0%,-5.6%,-4.5%,-15.0%
CCn1c(SCc2ccccc2Cl)nc2nc3c(cc2c1=O)CCCC3,?,2.7%,18.4µM*,2.2%,20.2%
Cc1ccc(S(=O)(=O)N2CCN(CC(=O)N/N=C/c3ccccc3OCC(=O)O)CC2)cc1,-5.5%,17.2%,5.0%,-9.1%,-4.3%
CCN1C(=O)[C@H]2[C@@H](c3ccc(C(F)(F)F)cc3)N[C@]3(CCCN(Cc4ccc(OC)cc4)C3=O)[C@H]2C1=O,.,10.9%,.,.,.
CCOc1ccc(/C=C2\SC(=S)N(CCCC(=O)NCCCN3CCOCC3)C2=O)cc1,16.4µM*,-51.3%,?,3.2%,9.8%
Fc1ccccc1-c1nnc2n1N=C(c1ccc(OC(F)F)c(OCC3CC3)c1)CS2,-5.3%,.,-17.8%,6.8%,.
O=C(Nc1ccc(N2CCOCC2)c(Cl)c1)c1ccc([N+](=O)[O-])o1,6.1%,-66.5%,?,-3.3%,-29.7%
Cn1nnc(NC(=S)NC(=O)c2cccs2)n1,?,-0.2%,0.3%,-2.3%,-4.4%
c1ccc(Oc2ccc(-c3ccnc4nc(N5CCOCC5)nn34)cc2)cc1,16.4µM*,4.2%,18.4µM*,1.2%,-3.1%
CN(C(=O)c1cccc(NC(=O)Cc2cccc(NC(=O)C3CCN(C(=O)C4CCCCC4)CC3)c2)c1)C1CC1,6.5%,32.0%,4.2%,.,.
COCCN(C(=O)COC(=O)C1CCC(C(C)(C)C)CC1)c1c(N)n(Cc2ccccc2)c(=O)[nH]c1=O (stereo not given),?,-1.4%,?,0.8%,-4.4%
COc1ccc(NC(=O)Cn2c(C)cc(=O)c3ccccc32)cc1,?,-23.9%,26.0%,-7.3%,-5.8%
COc1cccc(CN(C)C(=O)C23CC4CC(CC(C4)C2)C3)c1,3.2%,-14.5%,10.4%,-0.2%,5.7%
Cc1cccc(N2CCN(C(=S)Nc3ccc4nc(N5CCN(C)CC5)cc(C)c4c3)CC2)c1C,-2.7%,17.1%,0.1%,-1.5%,0.2%
